About 79,000 compounds went through this panel and 15% of them were active in at least one assay; those are over-represented in the sample as a whole. The source made the active and inactive calls. Rule as the data show it: active = growth inhibition above about 70%; inactive = the rest.
Experiments:
[1] = NCI Yeast Anticancer Drug Screen. Data for the rad52 strain (AID 147);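 also: 0% = growth of vehicle-treated control cultures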; conditions: S. cerevisiae rad52 mutant growth inhibition, hits give high values
In short: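 Growth of repair-deficient yeast cells was compared between compound-treated and vehicle-treated cultures to give percent inhibition.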

[2] = NCI Yeast Anticancer Drug Screen. Data for the wt1 strain (AID 149);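 also: 0% = growth of vehicle-treated wt1 cultures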; conditions: S. cerevisiae wt1 strain (SPY 50644) growth inhibition, hits give high values
In short: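 wt1 strain grown with compound or vehicle; inhibition taken from the growth difference.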

[3] = NCI Yeast Anticancer Drug Screen. Data for the mgt1 strain (AID 153); conditions: S. cerevisiae mgt1 mutant growth inhibition, hits give high values
In short: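 Compounds were applied to mgt1 mutant yeast, and growth was then compared against vehicle-treated control cultures to give percent inhibition.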

[4] = NCI Yeast Anticancer Drug Screen. Data for the rad50 strain (AID 155);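 also: 0% = growth of vehicle-only cultures of the same strain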; conditions: S. cerevisiae rad50 strain growth inhibition, hits give high values
In short: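 DNA repair mutant yeast, compound exposure, growth read-out; inhibition is taken relative to vehicle.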

[5] = NCI Yeast Anticancer Drug Screen. Data for the mec2-1 strain (AID 157); conditions: S. cerevisiae mec2-1 strain, hits give high values
In short: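 Compounds were applied to mec2-1 yeast cells. Their growth was then compared with that of vehicle-treated cultures to give growth inhibition.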

[6] = NCI Yeast Anticancer Drug Screen. Data for the rad14 strain (AID 159);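 also: 0% = growth of vehicle-treated control cultures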; conditions: S. cerevisiae rad14 strain growth inhibition, hits give high values
In short: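 DNA repair-defective yeast, compound-exposed; % growth inhibition derived by comparison with vehicle-treated controls.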

[7] = NCI Yeast Anticancer Drug Screen. Data for the sgs1 mgt1 strain (AID 161);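 also: 0% = growth of cultures given vehicle only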; conditions: S. cerevisiae sgs1 mgt1 strain, hits give high values
In short: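 Compounds are added to genetically altered yeast, and growth is compared with cultures given vehicle alone to give percent inhibition.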

[8] = NCI Yeast Anticancer Drug Screen. Data for the CLN2oe strain (AID 163);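 also: 0% = growth of vehicle-only control cultures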; conditions: S. cerevisiae CLN2oe strain, hits give high values
In short: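 Cells of an engineered yeast line with disturbed cell-cycle regulation are treated with compound. Inhibition of growth is then calculated relative to the vehicle-treated reference.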

[9] = NCI Yeast Anticancer Drug Screen. Data for the cln2 rad14 strain (AID 165);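 also: 0% = growth equal to vehicle treated cultures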; conditions: S. cerevisiae cln2 rad14 strain, hits give high values
In short: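 Strain: cln2 rad14 yeast, altered in cell cycle control and DNA damage repair. Read-out: growth inhibition vs vehicle.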

[10] = NCI Yeast Anticancer Drug Screen. Data for the bub3 strain (AID 167); conditions: S. cerevisiae bub3 mutant strain, hits give high values
In short: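 In this screen, a yeast mutant lacking normal mitotic checkpoint function is challenged with compound. Relative growth versus vehicle gives the inhibition value.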

[11] = NCI Yeast Anticancer Drug Screen. Data for the wt2 strain (AID 169);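 also: 0% = growth of vehicle-treated yeast cultures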; conditions: S. cerevisiae wt2 strain growth inhibition, hits give high values
In short: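 Growth of compound-treated yeast is measured and expressed as inhibition relative to vehicle-only controls.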

[12] = NCI Yeast Anticancer Drug Screen. Data for the mlh1 strain (AID 171);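 also: 0% = growth of vehicle-treated control cultures of the same strain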; conditions: S. cerevisiae mlh1 strain growth inhibition, hits give high values
In short: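 Test agents were incubated with yeast bearing a defined DNA damage repair or cell cycle control alteration; values are growth inhibition normalised to vehicle-treated cultures.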

[13] = NCI Yeast Anticancer Drug Screen. Data for the sgs1 strain (AID 173);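 also: 0% = growth of vehicle-only control cultures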; conditions: S. cerevisiae sgs1 mutant, hits give high values
In short: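 Strain with an altered DNA repair or cell cycle pathway exposed to compound. Growth then measured. Value = inhibition versus vehicle control.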

[14] = NCI Yeast Anticancer Drug Screen. Data for the rad18 strain (AID 177); conditions: S. cerevisiae rad18 mutant growth inhibition, hits give high values
In short: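 DNA-repair-defective yeast; compound treatment; growth inhibition scored against vehicle.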

[15] = NCI Yeast Anticancer Drug Screen. Data for the rad50EPP+ strain (AID 151);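 also: 0% = growth of vehicle-treated control cultures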; conditions: S. cerevisiae rad50 mutant strain, hits give high values
In short: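 Measured: growth inhibition of rad50EPP+ yeast. Reference: vehicle-treated controls. Screen uses strains with defined genetic alterations in DNA damage repair or cell cycle control.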

[16] = at 5.0 µM (retest, dose inferred, filed as 0.5)
[17] = at 50.0 µM (retest, dose inferred, filed as 5.0)

Measured: growth inhibition

CCCCOP(=O)(CCCP(=O)(OCCCC)OCCCC)OCCCC
active: [1]; at 100.0 µM 97% | [2]; at 100.0 µM 94% | [4]; at 100.0 µM 97% | [5]; at 100.0 µM 95% | [6]; at 100.0 µM 90% | [8]; at 100.0 µM 81% | [10]; at 100.0 µM 79% | [11]; at 100.0 µM 96% | [12]; at 100.0 µM 91% | [13]; at 100.0 µM 93% | [14]; at 100.0 µM 95%
inactive: [1]; at 1.2 µM 0% | [1]; at 3.7 µM 0% | [1]; at 11.0 µM 3% | [1]; at 33.0 µM 4% | [2]; at 1.2 µM -3% | [2]; at 3.7 µM 0% | [2]; at 11.0 µM 0% | [2]; at 33.0 µM 5% | [3]; at 1.2 µM -3% | [3]; at 3.7 µM -3% | [3]; at 11.0 µM -1% | [3]; at 33.0 µM 10% | [3]; at 100.0 µM 42% | [4]; at 1.2 µM -1% | [4]; at 3.7 µM 1% | [4]; [16] 7% | [4]; at 11.0 µM 1% | [4]; at 33.0 µM 7% | [4]; [17] 66% | [4]; at 50.0 µM 2.05% | [5]; at 1.2 µM -6% | [5]; at 3.7 µM -3% | [5]; [16] -7% | [5]; at 11.0 µM 2% | [5]; at 33.0 µM 7% | [5]; [17] 48% | [5]; at 50.0 µM 49.5% | [6]; at 1.2 µM 0% | [6]; at 3.7 µM 3% | [6]; at 11.0 µM 9% | [6]; at 33.0 µM 20% | [7]; [16] 12% | [7]; [17] 50% | [7]; at 50.0 µM -2.15% | [8]; at 1.2 µM 1% | [8]; at 3.7 µM -3% | [8]; at 11.0 µM 7% | [8]; at 33.0 µM 29% | [9]; [16] 7% | [9]; [17] 38% | [9]; at 50.0 µM 1.1% | [10]; at 1.2 µM -5% | [10]; at 3.7 µM -3% | [10]; [16] 0% | [10]; at 11.0 µM -2% | [10]; at 33.0 µM 1% | [10]; [17] 4% | [10]; at 50.0 µM 19.2% | [11]; at 1.2 µM -2% | [11]; at 3.7 µM -5% | [11]; at 11.0 µM -4% | [11]; at 33.0 µM 0% | [12]; at 1.2 µM -5% | [12]; at 3.7 µM -2% | [12]; at 11.0 µM 1% | [12]; at 33.0 µM 8% | [13]; at 1.2 µM -3% | [13]; at 3.7 µM -1% | [13]; at 11.0 µM 0% | [13]; at 33.0 µM 5% | [14]; at 1.2 µM -7% | [14]; at 3.7 µM 0% | [14]; at 11.0 µM 5% | [14]; at 33.0 µM 8%

O=C1C=C(Cl)C(=O)N1c1cccc(Cl)c1
inactive: [1]; at 1.2 µM 6% | [2]; at 1.2 µM 12% | [15]; at 1.2 µM 41% | [4]; at 1.2 µM 11% | [5]; at 1.2 µM -6% | [5]; at 3.7 µM 63% | [5]; [16] 8% | [6]; at 1.2 µM 34% | [7]; [16] 11% | [10]; at 1.2 µM 55% | [10]; [16] 65% | [11]; at 1.2 µM 30% | [12]; at 1.2 µM -11% | [12]; at 3.7 µM 58% | [13]; at 1.2 µM 21%
active: [1]; at 3.7 µM 89% | [1]; at 11.0 µM 99% | [1]; at 33.0 µM 99% | [1]; at 100.0 µM 99% | [2]; at 3.7 µM 97% | [2]; at 11.0 µM 100% | [2]; at 33.0 µM 99% | [2]; at 100.0 µM 100% | [15]; at 3.7 µM 96% | [15]; at 11.0 µM 99% | [15]; at 33.0 µM 99% | [15]; at 100.0 µM 99% | [4]; at 3.7 µM 86% | [4]; [16] 87% | [4]; at 11.0 µM 99% | [4]; at 33.0 µM 99% | [4]; [17] 97% | [4]; at 50.0 µM 99.5% | [4]; at 100.0 µM 99% | [5]; at 11.0 µM 99% | [5]; at 33.0 µM 100% | [5]; [17] 99% | [5]; at 50.0 µM 99.6% | [5]; at 100.0 µM 99% | [6]; at 3.7 µM 97% | [6]; at 11.0 µM 100% | [6]; at 33.0 µM 100% | [6]; at 100.0 µM 100% | [7]; [17] 99% | [7]; at 50.0 µM 99.5% | [10]; at 3.7 µM 93% | [10]; at 11.0 µM 99% | [10]; at 33.0 µM 99% | [10]; [17] 98% | [10]; at 50.0 µM 99.5% | [10]; at 100.0 µM 100% | [11]; at 3.7 µM 99% | [11]; at 11.0 µM 100% | [11]; at 33.0 µM 100% | [11]; at 100.0 µM 100% | [12]; at 11.0 µM 99% | [12]; at 33.0 µM 100% | [12]; at 100.0 µM 100% | [13]; at 3.7 µM 95% | [13]; at 11.0 µM 99%

— PubChem BioAssay (NCI)
